For some of these results: Potency and affinity values are given separately.

Our source for the Percent Effect values is ChEMBL document CHEMBL3988442, “University of Dundee, Small-Polar-MMV Screening Library” (2021).

What all share (design): scale not given: direction of the effect not stated beside the values
Experiment [1] has as its target Protein translocase subunit SecA (Escherichia coli (strain K12)) (UniProt P10408). Put plainly: Assay to Identify E. coli SecA ATPase Inhibitors. To be noted: 30 µM. The class given is functional.
Experiment [2] has as its target T1, Ubiquitin-activating enzyme e1, putative (Leishmania donovani (strain BPK282A1)) (UniProt E9BSI1).
T1 sequence (whole entry): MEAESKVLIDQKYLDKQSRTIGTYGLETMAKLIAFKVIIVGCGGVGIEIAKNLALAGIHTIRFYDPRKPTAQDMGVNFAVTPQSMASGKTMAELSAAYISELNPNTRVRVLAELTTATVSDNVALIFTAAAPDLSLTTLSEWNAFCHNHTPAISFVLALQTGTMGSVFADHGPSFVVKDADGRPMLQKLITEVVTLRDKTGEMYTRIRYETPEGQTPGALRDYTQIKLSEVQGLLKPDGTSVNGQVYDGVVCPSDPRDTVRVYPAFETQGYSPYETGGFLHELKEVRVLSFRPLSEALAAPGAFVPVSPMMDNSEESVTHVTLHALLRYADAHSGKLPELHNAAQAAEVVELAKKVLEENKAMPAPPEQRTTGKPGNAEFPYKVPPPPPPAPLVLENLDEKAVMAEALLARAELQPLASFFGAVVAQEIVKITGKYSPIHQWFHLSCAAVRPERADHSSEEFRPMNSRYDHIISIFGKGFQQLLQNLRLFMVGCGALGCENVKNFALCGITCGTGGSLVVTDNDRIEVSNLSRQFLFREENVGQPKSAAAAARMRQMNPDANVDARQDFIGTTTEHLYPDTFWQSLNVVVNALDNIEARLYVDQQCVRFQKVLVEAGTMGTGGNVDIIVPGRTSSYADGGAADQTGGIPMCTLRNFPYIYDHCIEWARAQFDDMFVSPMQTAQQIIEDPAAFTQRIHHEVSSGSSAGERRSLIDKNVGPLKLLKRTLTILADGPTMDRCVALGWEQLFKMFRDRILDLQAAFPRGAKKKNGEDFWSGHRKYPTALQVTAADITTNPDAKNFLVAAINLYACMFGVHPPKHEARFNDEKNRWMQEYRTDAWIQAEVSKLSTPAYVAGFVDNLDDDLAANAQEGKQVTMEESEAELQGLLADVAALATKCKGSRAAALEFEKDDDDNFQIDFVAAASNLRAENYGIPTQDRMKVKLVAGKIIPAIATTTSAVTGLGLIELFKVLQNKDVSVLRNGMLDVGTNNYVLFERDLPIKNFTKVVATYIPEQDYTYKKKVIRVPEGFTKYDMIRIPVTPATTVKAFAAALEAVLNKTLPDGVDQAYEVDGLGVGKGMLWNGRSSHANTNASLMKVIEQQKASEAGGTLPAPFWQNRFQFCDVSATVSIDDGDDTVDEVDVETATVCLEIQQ
The experiment can be described thus: Leishmania donovani Ubiquitin Activating Enzyme (LdE1). The class given is functional. To be noted: 30 µM.

The target in experiment [3] is AMP-activated protein kinase, AMPK (Homo sapiens) (UniProt P54646+O43741+P54619+Q9UGJ0+Q9Y478+Q13131+Q9UGI9). The experiment can be described thus: AMP-dependent Kinase enzyme assay. An in vitro enzyme assay that detects ADP turnover that is directly proportional to AMPK activity. This uses naive AMPK that is activated during the assay with MK-8722. The experiment is classed as functional. To be noted: 30 µM.

Experiment [4] deals with Sialic acid-binding Ig-like lectin 9 (Homo sapiens) (UniProt Q9Y336). Put plainly: Hs-Siglec9 ALPHAscreen SOP 20170721. To be noted: 10 µM. (In general: Bead proximity is the source of the signal in Alpha formats.)
In a further experiment the test system is Trypanosoma cruzi. Put plainly: Trypanosoma cruzi phosphomannomutase and mannose-1-phosphate guanylyltransferase assay. The class given is functional. To be noted: 10 µM.
The target in experiment [5] is T2, Arginase-2, mitochondrial (Homo sapiens) (UniProt P78540).
T2 sequence (whole entry): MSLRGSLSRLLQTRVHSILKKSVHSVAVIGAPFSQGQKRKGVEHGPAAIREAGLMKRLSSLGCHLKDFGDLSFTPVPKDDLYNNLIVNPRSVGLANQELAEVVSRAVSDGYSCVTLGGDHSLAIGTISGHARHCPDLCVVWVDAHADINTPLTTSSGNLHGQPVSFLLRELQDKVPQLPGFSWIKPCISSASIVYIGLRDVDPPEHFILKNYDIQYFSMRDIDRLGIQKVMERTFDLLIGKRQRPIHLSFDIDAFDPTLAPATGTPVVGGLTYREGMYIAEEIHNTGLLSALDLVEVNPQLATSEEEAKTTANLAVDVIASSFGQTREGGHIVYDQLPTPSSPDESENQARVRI
The experiment can be described thus: in vitro enzyme assay to detect the production of urea directly proportional to the activity of Arginase II. Further: in the data most compounds retested in dose-response had high values. The class given is functional. To be noted: 33.3 µM.

The target in experiment [6] is T3, Proteasome subunit beta (Trypanosoma cruzi) (UniProt O96673).
T3 sequence (whole entry): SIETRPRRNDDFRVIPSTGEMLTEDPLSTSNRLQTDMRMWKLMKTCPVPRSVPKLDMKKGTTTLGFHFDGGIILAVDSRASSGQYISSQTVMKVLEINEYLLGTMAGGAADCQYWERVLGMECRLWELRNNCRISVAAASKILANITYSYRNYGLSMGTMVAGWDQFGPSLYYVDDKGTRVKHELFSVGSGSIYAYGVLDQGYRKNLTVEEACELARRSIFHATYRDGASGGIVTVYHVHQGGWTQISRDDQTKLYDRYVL
Put plainly: Trypanosoma cruzi proteasome chymotrypsin-like activity (TcProtChymo) assay. Further: in the data most compounds retested in dose-response had high values. The experiment is classed as functional. To be noted: 9.37 µM.

The species entered for the next experiment is Homo sapiens. The experiment can be described thus: To identify inhibition of the IFN signalling (Jak-Stat) pathway via expression of an eGFP reporter gene under the control of an IFN-stimulated response element (ISRE) containing MxA promoter. The experiment is classed as functional. To be noted: 30 µM.
For experiment [7], the target named is T4, Tyrosyl-tRNA synthetase, putative (Trypanosoma cruzi (strain CL Brener)) (UniProt Q4DSP6).
T4 sequence (whole entry): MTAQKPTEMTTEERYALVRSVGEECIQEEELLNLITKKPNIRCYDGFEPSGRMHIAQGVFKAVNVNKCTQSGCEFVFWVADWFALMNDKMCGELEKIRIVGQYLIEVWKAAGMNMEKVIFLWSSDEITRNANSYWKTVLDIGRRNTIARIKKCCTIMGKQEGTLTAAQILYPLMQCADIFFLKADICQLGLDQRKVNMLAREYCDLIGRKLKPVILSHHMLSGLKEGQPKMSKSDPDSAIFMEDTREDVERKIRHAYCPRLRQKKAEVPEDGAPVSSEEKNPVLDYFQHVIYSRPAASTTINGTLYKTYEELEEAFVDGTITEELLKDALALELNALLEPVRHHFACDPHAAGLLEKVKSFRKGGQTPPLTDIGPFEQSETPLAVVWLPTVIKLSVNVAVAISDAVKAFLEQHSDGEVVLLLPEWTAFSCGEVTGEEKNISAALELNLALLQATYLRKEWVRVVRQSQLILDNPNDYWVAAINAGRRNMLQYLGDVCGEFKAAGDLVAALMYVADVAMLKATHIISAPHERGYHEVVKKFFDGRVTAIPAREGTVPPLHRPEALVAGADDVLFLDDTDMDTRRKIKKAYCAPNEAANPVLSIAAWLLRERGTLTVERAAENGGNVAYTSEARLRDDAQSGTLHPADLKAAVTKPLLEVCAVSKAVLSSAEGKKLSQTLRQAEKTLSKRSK
Put plainly: Trypanosoma cruzi tyrosyl tRNA synthetase (TcYRS) _High Tyrosine SOP. Further: in the data most compounds retested in dose-response had high values. The class given is functional. To be noted: 30 µM.

Experiment [8] has as its target T4, Tyrosyl-tRNA synthetase, putative (Trypanosoma cruzi (strain CL Brener)). Put plainly: Trypanosoma cruzi tyrosyl tRNA synthetase (TcYRS) SOP. The experiment is classed as functional. To be noted: 30 µM.
Experiment [9] deals with Chromo domain-containing protein 1 (Saccharomyces cerevisiae (strain ATCC 204508 / S288c) (Baker's yeast)) (UniProt P32657). Put plainly: ScCHD-1 Enzyme Inhibition Assay. Further: in the data most compounds retested in dose-response had high values. The experiment is classed as functional. To be noted: 30 µM.
Chain of Chromo domain-containing protein 1 (Saccharomyces cerevisiae (strain ATCC 204508 / S288c) (Baker's yeast)) (P32657 whole entry, the tested form may be a part): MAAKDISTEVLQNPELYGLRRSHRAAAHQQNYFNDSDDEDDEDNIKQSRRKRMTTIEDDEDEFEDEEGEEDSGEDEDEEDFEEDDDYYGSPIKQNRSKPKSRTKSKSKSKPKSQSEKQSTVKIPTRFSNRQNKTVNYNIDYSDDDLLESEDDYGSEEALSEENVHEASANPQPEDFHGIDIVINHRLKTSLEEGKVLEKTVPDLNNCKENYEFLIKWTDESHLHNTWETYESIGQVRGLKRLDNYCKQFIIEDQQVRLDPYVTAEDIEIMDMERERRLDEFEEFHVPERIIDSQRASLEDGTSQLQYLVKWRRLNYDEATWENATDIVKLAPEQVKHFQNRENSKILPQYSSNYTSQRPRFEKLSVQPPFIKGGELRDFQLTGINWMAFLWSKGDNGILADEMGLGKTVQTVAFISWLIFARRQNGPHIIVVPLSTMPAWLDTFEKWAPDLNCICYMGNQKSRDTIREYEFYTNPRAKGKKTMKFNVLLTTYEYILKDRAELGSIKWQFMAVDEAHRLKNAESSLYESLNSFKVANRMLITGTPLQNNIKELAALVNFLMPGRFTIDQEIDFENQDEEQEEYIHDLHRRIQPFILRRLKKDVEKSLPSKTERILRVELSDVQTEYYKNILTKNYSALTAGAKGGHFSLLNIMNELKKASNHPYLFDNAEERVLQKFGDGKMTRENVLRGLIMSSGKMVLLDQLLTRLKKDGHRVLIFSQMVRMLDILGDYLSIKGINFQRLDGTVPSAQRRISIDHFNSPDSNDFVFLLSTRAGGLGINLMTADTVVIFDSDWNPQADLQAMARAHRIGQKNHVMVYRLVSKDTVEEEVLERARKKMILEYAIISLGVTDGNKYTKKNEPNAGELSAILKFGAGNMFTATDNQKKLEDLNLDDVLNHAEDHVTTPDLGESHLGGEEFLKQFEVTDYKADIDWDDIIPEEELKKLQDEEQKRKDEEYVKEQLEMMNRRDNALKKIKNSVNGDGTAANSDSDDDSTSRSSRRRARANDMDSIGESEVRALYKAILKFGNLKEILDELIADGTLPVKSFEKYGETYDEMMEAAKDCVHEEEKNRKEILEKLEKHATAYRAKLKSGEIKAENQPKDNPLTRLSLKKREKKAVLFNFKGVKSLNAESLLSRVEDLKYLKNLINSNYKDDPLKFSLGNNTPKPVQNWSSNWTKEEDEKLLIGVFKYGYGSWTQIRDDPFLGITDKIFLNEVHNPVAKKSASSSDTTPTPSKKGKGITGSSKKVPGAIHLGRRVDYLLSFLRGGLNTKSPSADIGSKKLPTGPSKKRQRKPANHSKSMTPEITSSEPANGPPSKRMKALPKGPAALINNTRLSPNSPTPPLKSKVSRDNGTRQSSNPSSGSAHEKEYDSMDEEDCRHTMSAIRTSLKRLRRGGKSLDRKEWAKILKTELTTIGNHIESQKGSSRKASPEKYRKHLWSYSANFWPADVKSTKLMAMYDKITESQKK

Chain of Protein translocase subunit SecA (Escherichia coli (strain K12)) (P10408 whole entry): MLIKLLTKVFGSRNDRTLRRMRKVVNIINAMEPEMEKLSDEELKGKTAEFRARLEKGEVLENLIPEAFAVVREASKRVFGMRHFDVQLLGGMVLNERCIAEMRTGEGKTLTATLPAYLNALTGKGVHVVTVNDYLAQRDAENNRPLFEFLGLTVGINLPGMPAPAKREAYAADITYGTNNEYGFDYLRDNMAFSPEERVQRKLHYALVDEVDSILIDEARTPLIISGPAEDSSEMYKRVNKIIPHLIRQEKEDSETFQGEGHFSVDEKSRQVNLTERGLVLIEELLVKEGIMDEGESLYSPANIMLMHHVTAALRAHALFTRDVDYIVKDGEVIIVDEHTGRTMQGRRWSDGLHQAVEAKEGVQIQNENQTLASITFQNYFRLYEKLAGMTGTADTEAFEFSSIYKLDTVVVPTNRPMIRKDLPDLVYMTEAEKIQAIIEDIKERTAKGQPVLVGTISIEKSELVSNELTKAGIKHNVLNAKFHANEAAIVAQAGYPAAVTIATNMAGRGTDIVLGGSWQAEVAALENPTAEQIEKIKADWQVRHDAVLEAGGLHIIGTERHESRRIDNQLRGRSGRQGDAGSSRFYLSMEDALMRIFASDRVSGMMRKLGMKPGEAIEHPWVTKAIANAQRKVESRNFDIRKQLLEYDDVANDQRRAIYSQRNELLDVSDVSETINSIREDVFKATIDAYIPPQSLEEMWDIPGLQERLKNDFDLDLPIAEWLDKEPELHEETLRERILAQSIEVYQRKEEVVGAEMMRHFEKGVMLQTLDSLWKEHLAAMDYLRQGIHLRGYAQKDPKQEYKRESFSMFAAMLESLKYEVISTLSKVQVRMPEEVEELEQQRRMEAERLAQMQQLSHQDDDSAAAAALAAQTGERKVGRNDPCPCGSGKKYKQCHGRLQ
Chain of Sialic acid-binding Ig-like lectin 9 (Homo sapiens) (Q9Y336 whole entry): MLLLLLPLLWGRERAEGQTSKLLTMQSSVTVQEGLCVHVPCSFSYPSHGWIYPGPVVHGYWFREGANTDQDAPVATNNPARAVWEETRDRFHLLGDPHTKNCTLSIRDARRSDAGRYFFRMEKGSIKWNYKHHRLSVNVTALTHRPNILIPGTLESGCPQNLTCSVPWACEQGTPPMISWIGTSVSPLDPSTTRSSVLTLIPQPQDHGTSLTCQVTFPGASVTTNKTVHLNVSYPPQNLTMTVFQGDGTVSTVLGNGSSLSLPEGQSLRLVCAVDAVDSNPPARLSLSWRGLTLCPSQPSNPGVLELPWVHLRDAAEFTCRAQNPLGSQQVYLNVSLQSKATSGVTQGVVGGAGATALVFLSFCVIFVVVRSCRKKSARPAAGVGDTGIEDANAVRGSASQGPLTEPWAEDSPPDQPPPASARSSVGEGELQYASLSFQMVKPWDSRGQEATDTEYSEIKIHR

With `O=c1cc2c(nn1CN1CCN(c3cccc(Cl)c3)CC1)CCC2`, the Percent Effect in [1] is -3.06%; in experiment [2], 6.67%; in [3] it was 0.948%; in experiment [4] it was 5.21%; in the experiment with Trypanosoma cruzi it was 0.589%; in experiment [5], -6.87%. The Percent Effect in experiment [6] was 19%; in the experiment listed under Homo sapiens, 4.05%; in experiment [7], 6.35%; in experiment [8], 12.8%; in experiment [9] it was -2.65%.
`c1cncc(COCc2nnc3n2CCN(Cc2ccsc2)C3)c1`: the Percent Effect in experiment [1] is -1.63%; in experiment [2], 13%; in experiment [3] it was 2.4%; in experiment [4], 6.44%; in the experiment on Trypanosoma cruzi, -2.26%; in [5], -23.4%. Also, the Percent Effect in experiment [6] was 19.6%; in the experiment filed under Homo sapiens, 25%; in [7], 3.23%; in experiment [8] it was 8.64%; in experiment [9], -2.81%.
Consider `COc1ccc(NC(C)C(=O)NCCc2cccs2)cc1F` (stereo not drawn), for which the Percent Effect in experiment [1] was -7.72%; in [2] it was -2.74%; in experiment [3] it was -49.8%; in experiment [4] it was 6.34%; in the experiment with Trypanosoma cruzi, -3.92%; in experiment [5], 0%. Further, the Percent Effect in [6] was 15.3%; in the experiment listed under Homo sapiens it was 14.2%; in [7], -1.07%; in experiment [8], -5%; in experiment [9], -3.93%.
Consider `Cc1ncc(CNC2CCCN(Cc3noc(C4CC4)n3)C2)s1` (stereo not drawn), for which the Percent Effect in experiment [1] is -0.948%; in experiment [2], 10.5%; in experiment [3] it was 2.18%; in [4], 8.33%; with Trypanosoma cruzi it was 3.01%; in experiment [5], 2.3%. Besides, the Percent Effect in experiment [6] was 10.2%; in the experiment listed under Homo sapiens, 8.96%; in experiment [7], 7.35%; in [8], 19.5%; in experiment [9] it was -8.72%.
With `Cc1nn(C)c(C)c1CCC(=O)N1CCCC1Cn1cccn1` (stereo not drawn), the Percent Effect in experiment [1] is -4.71%; in experiment [2] it was -2.7%; in [3], 5.43%; in [4], -1.49%; with Trypanosoma cruzi it was -3.52%; in experiment [5], 2.08%. The Percent Effect is 3.63% in [6]; -0.691% in the experiment listed under Homo sapiens; 1.98% in [7]; 11% in experiment [8]; 1.96% in experiment [9].
Turning to `NC(=O)C1CCN(C(=O)Cn2nc(-c3ccccc3)oc2=O)C1` (stereo not drawn), the Percent Effect is -4.97% in experiment [1]; 7.79% in experiment [2]; 1.04% in experiment [3]; 8.76% in experiment [4]; 2.46% in the experiment with Trypanosoma cruzi; -13.8% in [5]. The Percent Effect in experiment [6] was 8.82%; in the experiment listed under Homo sapiens it was -30.7%; in experiment [7] it was 2.15%; in [8] it was 13.6%; in [9], -0.676%.
With `NC(=O)CCOc1nc(-c2ccccc2Cl)no1`, the Percent Effect was -6.94% in [1]; 2.74% in [2]; -11.9% in [3]; 31.6% in [4]; 8.23% in the experiment on Trypanosoma cruzi; -1.82% in experiment [5]. The Percent Effect in experiment [6] is 8.87%; in the experiment filed under Homo sapiens it was -2.22%; in [7], 4.3%; in experiment [8], 15%; in experiment [9], -6.33%.
With `Cc1ccc(C)c(OC2CCN(C(=O)c3ccc(O)nc3)CC2)c1`, the Percent Effect was -1.92% in experiment [1]; 15.8% in experiment [2]; -2.4% in [3]; 7.02% in experiment [4]; 3.76% in the experiment with Trypanosoma cruzi; 0.383% in experiment [5]. Besides, the Percent Effect in [6] is 17.5%; in the experiment filed under Homo sapiens it was 10.8%; in experiment [7] it was 8.33%; in [8], 21.9%; in [9], -11.2%.
